Most compounds without a hit are left out; they make up all but 15% or so of the library.
RORgamma inh: inhibitors of mouse ROR gamma transcriptional activity; actives 5.4% (n = 310,000); AID 2551; P51450; Drosophila S2 Gal4-RORgamma UAS-luciferase reporter, 20 h; Potency, µM (top dose mostly 53.6 µM), for the others: top-dose activity change, negative = inhibition, usual class: inhibitors; also: nearly all actives have a fitted effect of over 60% in size
Target sequence (P51450 whole entry, looked up, the tested form may be a part): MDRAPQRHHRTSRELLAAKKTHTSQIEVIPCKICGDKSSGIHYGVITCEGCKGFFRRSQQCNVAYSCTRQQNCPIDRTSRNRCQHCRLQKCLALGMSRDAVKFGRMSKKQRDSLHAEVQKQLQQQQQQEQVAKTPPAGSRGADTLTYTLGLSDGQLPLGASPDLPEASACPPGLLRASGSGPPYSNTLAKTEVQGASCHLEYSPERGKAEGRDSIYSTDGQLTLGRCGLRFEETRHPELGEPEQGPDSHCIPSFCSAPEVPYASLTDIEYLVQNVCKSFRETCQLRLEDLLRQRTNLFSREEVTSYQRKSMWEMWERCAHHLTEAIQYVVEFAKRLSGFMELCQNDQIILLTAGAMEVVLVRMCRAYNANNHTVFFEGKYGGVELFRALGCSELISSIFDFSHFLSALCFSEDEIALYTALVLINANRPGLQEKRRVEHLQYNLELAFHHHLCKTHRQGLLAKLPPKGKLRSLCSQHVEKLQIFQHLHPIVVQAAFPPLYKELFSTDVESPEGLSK
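Read-out: Photinus luciferase luminescence; inhibitors lower reporter signal. Insect Schneider cells with Gal4-ROR gamma fusion under metallothionein promoter, UAS reporter; 700 uM final copper sulfate induction, 20 hr, ambient temperature.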
Gal4-VP16 FLuc: Gal4-VP16 reporter inhibition counter-screen | actives 3.5% (n = 310,000) | AID 2546 | Drosophila S2 Gal4-VP16 UAS-luciferase, luminescence, 20 h | Potency, µM (titrated, usually from 53.6 µM), for the others: at the highest dose activity, negative = inhibition, usual class: inhibitors;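 also: Gal4-VP16 expression switched on by copper sulfate through the metallothionein promoter; nearly all actives have a fitted effect of over 50% in size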
TDP1 cell noCPT: qHTS for Inhibitors of human tyrosyl-DNA phosphodiesterase 1 (TDP1): qHTS in cells in absence of CPT | DT40 Tdp1-/- hTDP1 cells, no CPT, ATP luminescence, 48 h | Potency, µM (top dose mostly 46.2 µM), for the others: at the highest dose activity change, negative = growth inhibition, most hits filed as inhibitors | actives 15% (n = 420,000) | AID 686978, 2013; also: nearly all actives have a fitted effect of over 55% in size
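Chicken DT40 Tdp1-/- cells stably complemented with human TDP1 were seeded at 400 cells/well with DMSO in place of 20 nM camptothecin. After compound pinning, cells grew at least 48 hr at 37 °C; viability read by CellTiter-Glo luminescence.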
DT40 TDP1 CPT: DT40-hTDP1 cell growth loss with CPT; actives 12% (n = 420,000); Potency, µM (series often up to 46.2 µM), for inactives: top-dose activity change, negative = growth inhibition, most hits filed as inhibitors; chicken DT40 Tdp1-/-;hTDP1 cells + 20 nM CPT, ATP luminescence, 48 h; also: nearly all actives have a fitted effect of over 55% in size
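Chicken DT40 Tdp1-/- cells complemented with human TDP1, 400 cells/well, exposed to compounds plus 20 nM camptothecin for at least 48 h at 37 C; viability read as ATP content by CellTiter-Glo luminescence.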
ELG1 DNA repair: ELG1-dependent DNA repair inhibition; HEK293T ELG1-luciferase reporter, luminescence, 16 h; DNA damage induced by 5-fluorouridine; Potency, µM (titrated, usually from 46.1 µM), for inactives: at the top dose activity change, negative = inhibition, usual class: inhibitors; actives 2.3% (n = 330,000); also: nearly all actives have a fitted effect of over 55% in size
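Cells (2,000 per well) received 5-fluorouridine plus test compound or DMSO and were incubated 16 hr at 37 °C, 5% CO2. Luciferase activity was read by luminescence 30 min after ONE-Glo addition; signal suppression marked inhibition of damage-induced ELG1 function.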
ALOX12 inh: ALOX12 (human) lipoxygenase inhibition | purified 12hLO, xylenol orange hydroperoxide absorbance | Potency, µM (doses to about 108 µM), without a hit: at the highest dose activity change, negative = inhibition, most hits filed as inhibitors | actives 1.1% (n = 580,000)
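Purified human 12hLO at 150 nM in 25 mM Hepes, 0.01% Triton X-100, pH 7.0, preincubated 15 min at room temperature with compound. Reaction started with 40 uM arachidonic acid, 30 min at room temperature. Hydroperoxide measured by Fe-xylenol orange, 573/405 nm absorbance ratio.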
Numbers without * were called inactive; ? = inconclusive; / = no result shown; [ ] = remark or other dose. Calls follow the shape of the dose curve; as a rule, active = well fitted curve in the direction sought with a large enough effect; inconclusive = small, poorly fitted or top-dose-only effect, or another doubt; inactive = no such curve, though single readings can be large; an effect the other way counts as inactive or inconclusive. % is scaled to controls: 0 for no effect and ±100 for the full control effect; potency is read from the fitted curve at half-maximal effect.

SMILES | RORgamma inh | Gal4-VP16 FLuc | TDP1 cell noCPT | DT40 TDP1 CPT | ELG1 DNA repair | ALOX12 inh
COc1ccc(N(CC(=O)NCc2ccc(C)cc2)S(=O)(=O)c2ccccc2[N+](=O)[O-])c(OC)c1 | 2.3% | -11.7% | 23.1µM* | ? | -9.6% | -8.7%
Cc1cccn2c(=O)c3cc(C(=O)NCCN4CCOCC4)c(=N)n(Cc4ccc(F)cc4)c3nc12 | ? | -20.0% | 7.31µM* | 7.31µM* | -19.0% | -16.8%
COc1ccccc1OCC(=O)Nc1cccc(-c2nnc(-c3ccco3)o2)c1 | -2.0% | 5.4% | 20.6µM* | ? | ? | 2.1%
CCCCN1CCN(c2nc3c(c(=O)[nH]c(=O)n3C)n2Cc2ccccc2F)CC1 | / | / | / | / | / | 9.3%
O=C(OCc1cccc(Cl)c1)c1cc([N+](=O)[O-])ccc1N1CCOCC1 | / | / | ? | ? | -17.5% | -19.3%
Cc1cccn2c(=O)c3cc(C(=O)NCc4ccc(F)cc4)c(=N)n(CC4CCCO4)c3nc12 (configuration not stated) | -17.2% | -12.9% | 23.1µM* | ? | -13.3% | -22.8%
COc1cc2nc(N3CCCN(C)CC3)nc(N3CCN(C)CC3)c2cc1OC | / | / | 15.8µM* | 14.1µM* | / | /
CN(C)C[C@@H]1CN(S(C)(=O)=O)C[C@H]1NC(=O)c1ccc(Cn2ccnc2)o1 | / | / | / | / | / | 36.1%
CCCCCCCOc1ccc(C(=O)c2ccccc2)cc1 | / | / | / | / | / | 42.9%
COc1ccc(N=CC2=C(O)c3ccccc3C2=O)c(OC)c1 | 3.98µM* | 3.98µM* | 18.4µM* | ? | ? | 47.1%
O=C(Nc1cccc(S(=O)(=O)N2CCCCC2)c1)c1ccc(OCc2cn3ccccc3n2)cc1 | / | / | / | / | / | 38.0%
CCN(CC)C(=O)c1ccc(Nc2nnc(-c3ccc(C)c(S(=O)(=O)NC)c3)c3ccccc23)cc1 | / | / | 20.6µM* | 25.9µM* | / | -10.6%
CC(C)C(C)(C#N)NC(=O)CN(C)CC1CCCCC1 (configuration not stated) | / | / | / | / | / | -8.0%
CC(C)Oc1nnc(SCC(=O)Nc2ccccc2Cl)s1 | / | / | / | / | / | -33.2%
CCSc1cnc(-c2ccccc2)n1CC | 12.6µM* | -27.2% | ? | -7.3% | 16.6% | ?
CCOC(=O)N1CCC(Nc2c(Nc3cccc(CC)c3)c(=O)c2=O)CC1 | 20.4% | -15.2% | 18.4µM* | ? | ? | 5.3%
Cc1cccc(N/N=C(/c2ccccc2)c2ccc(F)cc2)c1C | / | / | / | / | / | 5.01µM*
COc1ccc(CN2C(=O)c3ccccc3C(/C=N\OCc3ccc(F)cc3)C2=O)cc1 (configuration not stated) | 11.8% | 8.7% | 8.2µM* | ? | 12.3% | -16.8%
CCOc1ccc(-n2c(SCC(=O)Nc3cc(C)on3)nnc2-c2c[nH]c3ccccc23)cc1 | 7.5% | -14.4% | -23.7% | -13.3% | -5.4% | -4.6%
Cc1nc2ccccc2c(=O)n1/N=C/c1cc(Br)ccc1O | 12.6µM* | ? | ? | ? | ? | 420.5%
COc1ccc2ccccc2c1C1NC(=O)c2ccccc2N1 (configuration not stated) | / | / | 3.66µM* | 2.59µM* | / | 1.4%
CCN1CCN(CCOc2ccc3c(=O)c(-c4ccccc4)coc3c2)CC1 | / | / | / | / | / | -29.8%
COC(=O)c1c(C)cccc1NC(=O)c1nn(C)c(=O)c2ccccc12 | / | / | / | / | / | -18.9%
Cc1cccc2cc(-c3noc(-c4ccc(C(C)(C)C)cc4)n3)c(=O)[nH]c12 | / | / | / | / | / | 1.3%
CCOc1ccc(CN=C(N)N=C(N)N)cc1Cl | 1.9% | -2.2% | 5.8µM* | 11.6µM* | -10.8% | 14.8%
SMILES | RORgamma inh | Gal4-VP16 FLuc | TDP1 cell noCPT | DT40 TDP1 CPT | ELG1 DNA repair | ALOX12 inh
CCCCn1nc(C(=O)Nc2ccc3nc(SC)sc3c2)c2ccccc2c1=O | / | / | / | / | / | 53.9%
CC(C)CC(=O)Nc1ccc2oc(-c3ccc(F)cc3)nc2c1 | / | / | / | / | / | 1.9%
CCOC(=O)c1[nH]c(C)c(C(=O)N2CCc3c([nH]c4ccccc34)C2c2ccccn2)c1C (configuration not stated) | 15.2% | -15.1% | ? | 16.4µM* | -7.3% | -10.4%
Cn1nccc1CN1CCC2(C1)C(=O)N(CCc1ccccc1)c1ccccc12 (configuration not stated) | / | / | / | / | / | 15.4%
O=C(NCc1ccc(Cl)cc1)C1CCCN(c2cnn(Cc3ccccc3)c(=O)c2)C1 (configuration not stated) | / | / | / | / | / | 4.6%
COc1ccc(NC(=O)CCS(=O)(=O)c2ccc3c(c2)CCCN3C(C)=O)cc1Cl | 2.0% | -4.1% | -8.5% | 1.5% | -4.5% | -24.4%
N#CC1=C2N=C(N)c3ccccc3N2C2=C(C(=O)CCC2)C1c1ccc(Cl)cc1 (configuration not stated) | -0.8% | -10.5% | 16.4µM* | 20.6µM* | -8.5% | 284.5%
O=C(CCCSc1ccc(Cl)cc1)Nc1cc(S(=O)(=O)N2CCOCC2)ccc1O | / | / | 23.1µM* | 18.4µM* | -27.2% | ?
CCCn1c(N)c(C(=O)CSc2nc3ncc(Cl)cc3[nH]2)c(=O)n(C)c1=O | / | / | 21.4% | -20.6% | 4.1% | 184.3%
NC(=O)CCN1CCN(S(=O)(=O)c2ccc(F)c(Cl)c2)CC1 | / | / | / | / | / | 1.1%
CCOC(=O)C(=O)N(C)c1c(CC)nc2c(OCc3ccccc3)cccn12 | / | / | -26.7% | -19.8% | / | 0.2%
O=C(COC(=O)c1ccccc1-c1nc2ccccc2s1)Nc1ccccc1C(F)(F)F | ? | 0.4% | -2.1% | 3.3% | 23.1µM* | -7.1%
CCCCN(C)S(=O)(=O)c1ccc(C(=O)Nc2nnc(C3=COCCO3)o2)cc1 | 0.708µM* | 1.78µM* | ? | ? | 14.6µM* | -10.0%
CC(C)(N)c1ccc(-c2nc3ccccc3nc2-c2ccccc2)cc1 | / | / | / | / | / | -4.3%[57.4 µM]
COCCn1nnnc1C(c1cc2c(C)cc(C)cc2[nH]c1=O)N1CCCCCC1 (configuration not stated) | 0.0% | -28.1% | 18.4µM* | 23.1µM* | 5.9% | /
NC(=O)c1ccc(COC(=O)c2cc(Br)ccc2F)cc1 | / | / | / | / | / | -4.3%

Assay outcomes from PubChem BioAssay.
